A selection: hits, their analogues and other compounds. The true share with any hit is near 3%.
CTSL1 counter: cathepsin L1 inhibition, PFM18AAP counter-screen | recombinant F. hepatica cathepsin L1, Z-Leu-Arg-MCA fluorescence | inhibition, % at 5.96 µM | 0.49% of 300,000 active | AID 1906;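 active means inhibition above the mean of all tested compounds plus 3 SD, set per screening campaign, cut at about 17% in these data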;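 further: 0% = plate median of test compound wells and 100% = 1 µM Z-Phe-Ala-diazomethylketone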
pPAFAH FP inh: inhibitors of human plasma PAF acetylhydrolase (pPAFAH); inhibition, % at 3.39 µM; Q13093; 1.5% of 330,000 active; recombinant pPAFAH, FP-rhodamine probe fluorescence polarization;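 active means inhibition above the mean inhibition across the screen plus 3 SD, cut at about 25% in these data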;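 further: inhibitors block binding of the rhodamine activity-based probe so polarization drops; 0% = enzyme with DMSO and 100% = wells lacking pPAFAH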
PP5 primary: inhibitors of human protein phosphatase 5 (PP5); P53041; 0.18% of 320,000 active; inhibition, % at 6.7 µM; purified PP5c, OMFP substrate fluorescence; AID 1987;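 active means inhibition above the campaign's mean inhibition across all tested compounds plus 3 SD, cut at about 9.5% in these data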;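 further: 0% = DMSO only and 100% = 100 µM cantharidin control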
PAFAH2 FP inh: PAFAH2 (human) inhibition; Q99487; recombinant PAFAH2, FP-rhodamine activity probe, fluorescence polarization; inhibition, % at 3.39 µM; 0.99% of 340,000 active; AID 492956;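 active means inhibition above the mean over all tested compounds plus 3 SD, cut at about 30% in these data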;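 further: inhibitors block probe labeling of enzyme so polarization drops; 0% = enzyme with DMSO and 100% = wells lacking PAFAH2 protein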
PAFAH1B3 inh: PAFAH1B3 (human) inhibition; inhibition, % at 3.39 µM; recombinant PAFAH1B3, FP-rhodamine probe, fluorescence polarization; 0.28% of 340,000 active;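 active means inhibition above the screen-wide average of all tested compounds plus 3 SD, cut at about 25% in these data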;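 further: 0% = enzyme with DMSO only and 100% = wells lacking PAFAH1B3 protein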
Target sequence (Q15102 whole entry, looked up): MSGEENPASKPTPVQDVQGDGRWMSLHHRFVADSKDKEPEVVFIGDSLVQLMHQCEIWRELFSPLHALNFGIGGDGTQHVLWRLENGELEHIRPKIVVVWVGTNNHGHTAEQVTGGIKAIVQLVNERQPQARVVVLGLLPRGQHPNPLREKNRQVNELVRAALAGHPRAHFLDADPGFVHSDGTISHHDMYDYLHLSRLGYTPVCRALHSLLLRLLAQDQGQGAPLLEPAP
PAFAH1B2 inh: blocks human PAF acetylhydrolase 1b catalytic subunit 2; inhibition, % at 3.39 µM; P68402; 1.2% of 340,000 active; recombinant PAFAH1B2, FP-rhodamine activity probe, fluorescence polarization;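 active means inhibition above the mean of all tested compounds plus 3 SD, cut at about 24% in these data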;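 further: 0% = enzyme with DMSO and 100% = wells lacking PAFAH1B2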
Target sequence (P68402 whole entry, looked up): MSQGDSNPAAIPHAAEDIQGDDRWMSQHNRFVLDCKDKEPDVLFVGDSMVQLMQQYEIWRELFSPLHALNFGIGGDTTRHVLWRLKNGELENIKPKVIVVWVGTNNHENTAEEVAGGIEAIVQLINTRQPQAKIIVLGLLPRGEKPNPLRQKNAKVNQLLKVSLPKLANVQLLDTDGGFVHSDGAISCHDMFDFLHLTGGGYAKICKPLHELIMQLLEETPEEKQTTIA
Starred values were filed as active, the others as inactive; · = no result shown.

SMILES	CTSL1 counter	pPAFAH FP inh	PP5 primary	PAFAH2 FP inh	PAFAH1B3 inh	PAFAH1B2 inh
Cc1ccc(S(=O)(=O)Nc2ccc(NC(=O)CN3CCCCC3)c(Cl)c2)cc1	-1.4	26.2*	4.7	2.6	9.6	8.4
Cc1c(C(=O)O)cccc1-n1c(C)cc(/C=C(/C#N)C(=O)NCc2ccccc2)c1C	3.9	29.5*	1.3	·	·	·
O=C(NCCO)Nc1ccc2nc(-c3ccco3)c(-c3ccco3)nc2c1	3.1	72.5*	-1.5	·	·	·
O=S(=O)(NCc1ccc(F)cc1)c1ccccc1Br	·	0.5	1.2	0.6	4.0	25.3*
O=C(NCC1CCCO1)c1cc(S(=O)(=O)N2CCOCC2)c(Cl)cc1Cl (configuration not stated)	·	·	·	2.0	4.2	-7.3
CN(C)c1ccc(/C=C(/NC(=O)c2ccccc2Cl)C(=O)NCCN2CCOCC2)cc1	4.5	-1.5	1.0	0.0	-0.6	1.1
CCOC(=O)c1ccccc1NC(=O)C1CC(=O)N(C2CCCC2)C1 (configuration not stated)	·	·	·	-1.6	4.0	1.7
CCOCCn1c(N2CCCC2)nc2c1c(=O)[nH]c(=O)n2C	0.4	0.3	-0.7	-1.4	5.2	4.1
NC(=O)CN1C(=O)C(=O)N(Cc2cccc(C(F)(F)F)c2)C1=O	-2.9	8.6	-0.5	-3.5	1.4	2.5
CC(C)(C)N1C(=O)c2ccc(C(=O)Nc3cc(C(=O)O)cc(C(=O)O)c3)cc2C1=O	10.9	2.1	0.5	-1.7	5.8	1.3
Cc1ccc(CNC(=O)C2CCC(CNS(=O)(=O)c3cccs3)CC2)cc1 (configuration not stated)	0.4	6.9	-0.1	-3.6	1.6	-1.7
Cc1ccc(NS(=O)(=O)c2ccc(CCC(=O)NCc3ccccn3)cc2)cc1	-0.3	31.9*	4.1	3.4	-2.8	7.2
O=c1oc(-c2cccnc2)nc2ccccc12	0.0	2.7	0.2	6.2	-1.7	-1.6
Cc1cc(C(=O)CSc2cccc[n+]2[O-])c(C)n1-c1ccccc1	0.9	1.5	-2.4	11.2	3.0	-2.5
CN(C)CCO[C@@H](c1ccc(Cl)cc1)c1ccccn1	-2.3	27.3*	-0.7	-2.2	4.8	-1.0
O=C(Nc1nc2ccc(S(=O)(=O)N3CCCCC3)cc2s1)c1ccncc1	10.3	-0.2	1.4	-2.4	6.2	30.1*
O=S(=O)(c1ccccc1)N1CCC2(CC1)CO2	-4.8	-4.6	1.6	14.9	0.7	4.8
CC(=O)c1cnc2ncnn2c1C	-1.9	1.8	-0.3	2.5	2.3	-0.2
O=C(NCc1ccco1)C1CC(c2ccc(C(F)(F)F)cc2)=NO1 (configuration not stated)	-0.4	7.3	1.1	-5.2	2.4	-6.9
Cc1cccc(N(C)S(=O)(=O)c2csc(C(N)=O)c2)c1	-0.8	-2.4	1.9	0.2	3.7	7.0
CCOC(=O)C1=C(C)NC(SCC(N)=O)=C(C#N)C1c1cccs1 (configuration not stated)	0.9	4.1	1.5	3.8	2.0	1.0
COc1ccc(NC(=O)C2CCCN(S(C)(=O)=O)C2)cc1Cl (configuration not stated)	2.2	1.7	0.9	-0.7	10.3	4.5
CCN(Cc1ccccc1)c1ccc(/C=N/NC(=S)NC(C)C)cc1	5.1	22.0	0.8	-0.2	13.0	25.6*
COc1ccc2[nH]c(O)c(N=NC(=O)Cc3cccs3)c2c1	-1.1	24.8*	1.4	11.7	13.3	13.8
Cc1ccc(OCCC(=O)OCC(=O)NCc2ccccc2)cc1	-27.5	29.9*	-1.3	-2.5	3.5	1.2
Cc1ccc(NC(=O)CCCCCN2C(=O)[C@@H]3Cc4ccccc4CN3C2=O)cc1	1.1	2.6	2.8	8.7	7.0	28.3*
CCN(CC(=O)NC(C)(C)C)C(=O)CCl	20.0*	-0.5	-1.9	-3.6	5.3	-2.6
CCOC(=O)c1sc(N2C(=O)C(O)=C(C(=O)c3ccc(C)o3)C2c2ccc(OC)c(OC)c2)nc1C (configuration not stated)	-2.1	5.5	1.5	-1.5	2.8	1.2
CC(Oc1ccc(Br)cc1)C(=O)Nc1nnc(C2CC2)s1 (configuration not stated)	7.7	3.1	-0.2	1.9	2.6	25.9*
